Assay results from PubChem BioAssay (NCATS).
Results filed as inconclusive are left out. Activity calls are given as the source filed them. Calls come from the whole dose curve; as a rule, active = well fitted curve in the direction sought with a large enough effect; inconclusive = small, poorly fitted or top-dose-only effect, or another doubt; inactive = no such curve, though single readings can be large; an effect the other way counts as inactive or inconclusive.

Assays:
[1] = qHTS assay for measurement of the activity of small molecule inhibitors on Zika virus induced Caspase-3 activity in human astrocytoma cells (AID 1224859); conditions: SNB-19 ZIKV-induced caspase-3/7, luminescence, 6 h; series mostly up to 45.7 µM;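 note: plate controls were ZIKV-infected untreated cells for no effect and uninfected cells for full effect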
In short: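 Compound added 1 h pre-infection; ZIKV 2 FFU/cell on SNB-19 cells, 6 h, 37 C/5% CO2. Caspase-Glo 3/7 luminescence; values as % inhibition of ZIKV-induced caspase activity.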

[2] = NS1 protein of Zika virus - qHTS assay to identify small molecule inhibitors in human HEK 293 cells (AID 1347053); conditions: HEK293 ZIKV MR766 infection, NS1 TR-FRET, 24 h; series mostly up to 46.1 µM;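 note: plate controls were infected untreated cells for no effect and uninfected cells for full effect; nearly all actives have a fitted effect of over 55% in size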
In short: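 HEK 293 cells pretreated with compound for 1 h, then infected with ZIKV MR766 (MOI 0.5) for 24 h at 37 C. NS1 detected by TR-FRET with two anti-NS1 antibodies; normalized to uninfected (0%) and infected (100%) wells.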

[3] = qHTS of pediatric cancer cell lines to identify multiple opportunities for drug repurposing: Primary screen for TC32 cells (AID 1347089); conditions: TC32 Ewing sarcoma viability, CellTiter-Glo luminescence, 48 h; series mostly up to 45.8 µM; note: % is set by controls: 0 for no effect and ±100 for the full control effect; nearly all actives have a fitted effect of over 60% in size
In short: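 TC32 cells, 500-1,000/well in growth medium, compound-treated 48 h at 37 °C; viability from CellTiter-Glo luminescence. Primary screen: MIPE 11-point (0.78 nM–46 µM final), NPC 8-point (0.59 nM–46 µM final); confirmatory at 11-point dilutions.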

[4] = qHTS of pediatric cancer cell lines to identify multiple opportunities for drug repurposing: Primary screen for SJ-GBM2 cells (AID 1347091); conditions: SJ-GBM2 viability, CellTiter-Glo luminescence, 48 h; series mostly up to 46 µM; note: potency is the fitted concentration of half-maximal effect;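 for activity change, negative = cytotoxic: plate controls were DMSO neutral control for no effect and bortezomib for full effect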
In short: (§1)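 Eight- or eleven-point concentration series, 48 h treatment at 37 degrees C in growth media; readout CellTiter-Glo luminescence. Potency and efficacy were taken from the concentration-response curves.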

[5] = qHTS of pediatric cancer cell lines to identify multiple opportunities for drug repurposing: Primary screen for A673 cells (AID 1347092); conditions: A673 Ewing sarcoma viability, CellTiter-Glo ATP luminescence, 48 h; series mostly up to 46 µM; note: nearly all actives have a fitted effect of over 45% in size; note: potency is the fitted concentration of half-maximal effect; for activity change, negative = cytotoxic: % is set by controls: 0 for no effect and ±100 for the full control effect
In short: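 A673 cells (500-1,000 cells/well) were treated 48 hours at 37 degrees C with compounds at 11-point (0.78 nM to 46 µM) or 8-point (0.59 nM to 46 µM) dilutions. Viability read by CellTiter-Glo luminescence; concentration-response curves fitted.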

[6] = qHTS of pediatric cancer cell lines to identify multiple opportunities for drug repurposing: Primary screen for BT-37 cells (AID 1347094); conditions: BT-37 viability, CellTiter-Glo luminescence, 48 h; series mostly up to 57.3 µM;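 note: plate controls were DMSO for no effect and bortezomib for full effect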
In short: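 Phenotypic viability qHTS, 48 h compound exposure, CellTiter-Glo luminescence read-out; multi-concentration dosing so that potency and efficacy derive directly from the primary screen's curves.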

[7] = qHTS of pediatric cancer cell lines to identify multiple opportunities for drug repurposing: Primary screen for SK-N-MC cells (AID 1347093); conditions: SK-N-MC viability, CellTiter-Glo luminescence, 48 h; series mostly up to 46 µM; note: potency is the fitted concentration of half-maximal effect;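 for activity change, negative = cytotoxic: plate controls were DMSO neutral control for no effect and bortezomib for full effect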
In short: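 Metabolically active cells were quantified by ATP-dependent luminescence (CellTiter-Glo, 15 min at room temperature) following 48 h treatment. Cells had been plated at 500-1,000 per well and settled for 5 h beforehand.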

[8] = P-glycoprotein substrates identified in KB-8-5-11 adenocarcinoma cell line, qHTS therapeutic library screen (AID 1346987); conditions: KB-8-5-11 (P-gp overexpressing) viability, CellTiter-Glo, 72 h; series mostly up to 44.5 µM; note: % is set by controls: 0 for no effect and ±100 for the full control effect; nearly all actives have a fitted effect of over 65% in size
In short: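 KB-8-5-11, a colchicine-selected P-gp-overexpressing KB-3-1 subline, was grown without colchicine for the assay. Cells were seeded at 500 cells/well, dosed in concentration-response and incubated 72 h at 37 degree C, 5% CO2. Viability was read by CellTiter-Glo luminescence.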

[9] = qHTS of pediatric cancer cell lines to identify multiple opportunities for drug repurposing: Primary screen for DAOY cells (AID 1347090); conditions: DAOY medulloblastoma viability, CellTiter-Glo luminescence, 48 h; series mostly up to 46 µM;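 note: plate controls were DMSO for no effect and bortezomib for full effect; nearly all actives have a fitted effect of over 55% in size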
In short: as §1

CC(=O)/C=C/C=C1/C2CCC(C2)C1(C)C (stereo not drawn)
inactive: outcome [1] | Potency [2] | Potency [3] | Potency [4] | Potency [5] | Potency [6]

CC[C@@H]([C@H](C)O)n1ncn(-c2ccc(N3CCN(c4ccc(OC[C@@H]5CO[C@@](Cn6cncn6)(c6ccc(F)cc6F)C5)cc4)CC3)cc2)c1=O
inactive: outcome [1] | Potency [3]
active: Potency [4] 18.8 µM | Potency [7] 11.9 µM

CO[C@@H]1[C@@H](O[C@@H]2O[C@H](C)[C@@H](O[C@H]3C[C@@](C)(O)[C@@H](O)[C@H](C)O3)[C@H](N(C)C)[C@H]2O)[C@@H](CC=O)C[C@@H](C)[C@@H](O[C@@H]2CC[C@H](N(C)C)[C@@H](C)O2)/C=C/C=C/C[C@@H](C)OC(=O)C[C@H]1OC(C)=O
inactive: outcome [1] | Potency [8] | Potency [2] | Potency [3] | Potency [9] | Potency [4] | Potency [7] | Potency [6]

CC1CN(c2cc3c(cc2F)c(=O)c(C(=O)O)cn3-c2ccc(F)cc2F)CCN1 (stereo not drawn)
inactive: activity change, negative = inhibition [1] -1.94% [at 4.53 µM] | Potency [8] | activity change, negative = inhibition [2] -15.5% [at 4.81 µM] | activity change, negative = cytotoxic [3] -4% [at 4.81 µM] | activity change, negative = cytotoxic [9] 0.682% [at 4.84 µM] | activity change, negative = cytotoxic [4] 78.3% [at 4.84 µM] | activity change, negative = cytotoxic [5] -9.43% [at 4.84 µM] | activity change, negative = cytotoxic [7] 32.9% [at 4.84 µM] | activity change, negative = cytotoxic [6] 1.04% [at 6.03 µM]

O=C(O)c1cn(C2CC2)c2cc(Cl)c(F)cc2c1=O
inactive: outcome [1] | Potency [2] | Potency [3] | Potency [9] | Potency [4] | Potency [5] | Potency [7] | Potency [6]

CCCCN(CCCC)C(C(N)=O)c1ccc(OC)cc1 (stereo not drawn)
inactive: outcome [1] | Potency [2] | Potency [9] | Potency [4] | Potency [5] | Potency [7] | Potency [6]

CC1(C)S[C@@H]2[C@H](NC(=O)C(c3ccccc3)S(=O)(=O)O)C(=O)N2[C@H]1C(=O)O (stereo partly drawn)
inactive: outcome [1] | Potency [8] | Potency [2] | Potency [3] | Potency [9] | Potency [4] | Potency [5] | Potency [7] | Potency [6]

CCCCC(CC)COC(=O)c1ccccc1C(=O)O (stereo not drawn)
inactive: outcome [1] | Potency [8] | Potency [2] | Potency [3] | Potency [9] | Potency [4] | Potency [5] | Potency [6]

COC(=O)c1cc(S(N)(=O)=O)ccc1OC
inactive: outcome [1] | Potency [2] | Potency [3] | Potency [9] | Potency [4] | Potency [5] | Potency [7] | Potency [6]

COCCOCC(OC)OC
inactive: outcome [1] | Potency [2] | Potency [9] | Potency [4] | Potency [5] | Potency [7] | Potency [6]

Nc1cccc2c(N)cccc12
inactive: outcome [1] | Potency [8] | Potency [2] | Potency [9]
active: Potency [5] 24.3 µM | Potency [7] 24.3 µM

CCC(=O)Oc1ccc2c(c1)CC[C@@H]1[C@@H]2CC[C@@]2(C)[C@H]1C[C@@H](OC(=O)CC)[C@@H]2OC(=O)CC
inactive: outcome [1] | Potency [2] | Potency [3] | Potency [9] | Potency [4] | Potency [5] | Potency [6]

Nc1c(I)cc(I)c(C(=O)N(CCC(=O)O)c2ccccc2)c1I
inactive: Potency [2] | Potency [9] | Potency [4] | Potency [5] | Potency [7] | Potency [6]
